Source: PubChem BioAssay AID1508600 (Functional Genomics Laboratory (NCATS/FGL), 2020)
The campaign covered roughly 53,000 sequences. About 3,700 (7%) were called active.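 The calls were made as follows: active = gene knockdowns whose robust z-score for IL-1 alpha signal is at least 2 or at most -2, so actives lie on both sides; inactive = the rest.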 Shown is part of a subset that was picked to be rich in actives.

test: Components of the Cytosolic LPS Sensing Pathway: Gene Identification via Genome-wide siRNA Screen; settings: RAW264.7 macrophages, IL-1a HTRF, actives lie on both sides, screened at 100 nM (by protocol), cells primed 5 h with Pam3CSK4 first;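 also: robust z of the log signal after scaling to non-targeting control siRNA wells of the plate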
Method in brief: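 Three distinct siRNAs per gene were tested singly at 100 nM in RAW264.7 macrophages. Following Pam3CSK4 priming and 24 hour LipidA transfection, IL-1a secretion was read by HTRF.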

Row | Sequence | z-score
1 | GGGCUAAAGCCUUCAACACTT against Olfr923 | 0.315 (inactive)
2 | GGCUACAUUGUCUCAUUGUTT against Opn1mw | -0.59 (inactive)
3 | GGAUGCAGCUAACAAUUACTT against Tuba8 | 1.05 (inactive)
4 | GGACUCUUUUGGACCUAAGTT against Hilpda | -1.24 (inactive)
5 | GGAAUUCAAGGGCUCCACATT against Grip1 | 0.378 (inactive)
6 | GGCCUUCAACGAUUCAAUCTT against Olfr770 | 1.35 (inactive)
7 | GCACUGUUCGUUUUUGUUUTT against Astn1 | 0.275 (inactive)
8 | GCGCAGCACAGGUUUUGAATT against Klf10 | -0.217 (inactive)
9 | GGAGAUGAUGAUUUACAAATT against Spred1 | 0.723 (inactive)
10 | CCGACAGACUCACAUACUGTT against Trex1 | -0.942 (inactive)
11 | GGAAGUUUUGUUCCUGCAUTT against Nars2 | -0.0244 (inactive)
12 | GGUAGUGAUUACGAACCAATT against Hey1 | 0.605 (inactive)
13 | CGUGGAAAAGCUAUGUGCGTT against Lif | -0.188 (inactive)
14 | CUUUAUGGGUCGUGGAGGATT against Hnrnpa3 | -1.12 (inactive)
15 | GCAGGUUGCACCAUGUAGATT against Slc25a42 | 0.701 (inactive)
16 | GGUACUUUCGCAUCCUGCATT against Rnaseh2b | -0.397 (inactive)
17 | GGAAUGGACAAAAUGAUUCTT against Cct4 | 1.53 (inactive)
18 | GCGAAUCCACUUAAUUCGATT against Abhd4 | 1.35 (inactive)
19 | CCAGAGCCCAAGCCAAGUUTT against Nanos3 | 0.639 (inactive)
20 | GGAGGAUUCCCUCUAUAUUTT against Slc33a1 | 0.118 (inactive)
21 | GGUGAGCACUAAAUGCAGATT against Cldn16 | 0.892 (inactive)
22 | CCGGACCUCUGCGCAAUUUTT against Npb | 0.289 (inactive)

Row | Sequence | z-score
23 | GCAAAAGUUCCAAAAAUCCTT against Cryba1 | 0.0525 (inactive)
24 | CCGUAUUGUCACUUGUGGGTT against Arpc1a | 0.479 (inactive)
25 | GCACCUAAUGAUCACAGUGTT against Nrip3 | 0.393 (inactive)
26 | GCCACAGGCCAAGAUCAUUTT against Pafah1b2 | -0.614 (inactive)
27 | GGACUAUGUGGCCCAGUGUTT against Nat8f5 | -1.11 (inactive)
28 | GGGUUGUUUGCUGGUUUGUTT against Tmbim4 | 0.885 (inactive)
29 | CCAUCCUUCCGAAAGACGATT against Lcn10 | 0.465 (inactive)
30 | GGUAUUCCUGUCUCAGGUCTT against Matn1 | -0.59 (inactive)
31 | GGAAUGGUAAUGCUAUUGGTT against Tmem39a | 0.169 (inactive)
32 | GCCGGGACCAUGAUUAUAGTT against Rbm10 | 2.7 (active)
33 | GGAUAGUUUGGUAAUGAAATT against Cds1 | -0.748 (inactive)
34 | GGGAUGUUUAGGUCACCUUTT against 4933434M16Rik | -2.35 (active)
35 | GGGCUUUGGAUGAACUGCATT against Cldn17 | -0.0702 (inactive)
36 | GGCCGGUGCCUUUUAUUCUTT against Spib | 3.26 (active)
37 | GCAAGCAAUAGAGGAACCUTT against Rnf38 | 0.0643 (inactive)
38 | CGUUUAAAGACUAGCAAGATT against Tab1 | 0.0468 (inactive)
39 | GGUCGGGAUUUAAUUUGUATT against Bbs9 | 0.978 (inactive)
40 | CGUACCAUGGUCAAGACGUTT against Tpcn1 | 0.692 (inactive)
41 | GGAGCACAUCUUUUCUGCCTT against Mixl1 | -1.22 (inactive)
42 | GGACUGCCUUAUGCUACGATT against Setd5 | -0.44 (inactive)
43 | GCUUGAUUAUUGUGUGUCCTT against Olfr786 | -1.53 (inactive)
44 | GGCCUAAUUUCCUCUAAUATT against Padi1 | 0.452 (inactive)

Row | Sequence | z-score
45 | CGGCAAAAUUAGCUAUUCATT against Exosc4 | 0.489 (inactive)
46 | GCAUUGUCGUGUCUUCUCUTT against Tti1 | -2.13 (active)
47 | CCAAAAAGAUUUGGAUCUCTT against Nr2f6 | 0.142 (inactive)
48 | CCCUCAUUGUAACCUUAACTT against Olfr792 | -2.27 (active)
49 | GGCUCCUACCAAUCUCACUTT against Calcr | -0.548 (inactive)
50 | CCAACUGCACUGUCAAACUTT against Tbcc | -0.224 (inactive)
51 | GGACAACGGAUUUUAGGAGTT against Barhl2 | 0.44 (inactive)
52 | GGUAUGUAGGAAUUACAGUTT against AI606181 | 2.49 (active)
53 | GGUCAUAAGAAGCUCAAGATT against Serpinb9d | 0.268 (inactive)
54 | GGCUUCUACCUUCGAGACUTT against Carns1 | -2.3 (active)
55 | GCCUGAUGUUGUUUCCAAATT against Lias | 2.67 (active)
56 | GGGACUGUACCCAGUUUAATT against Ccl27a | 1.62 (inactive)
57 | GGGUUAGGAUACCUCGACUTT against Arnt2 | -2.5 (active)
58 | GCCCGCACAAUCGUACUUUTT against Ccl28 | -1.2 (inactive)
59 | GGAUCUUGACUUUGAUAUGTT against Trpm4 | 0.0632 (inactive)
60 | GCGAAAUCCUGGGCUACUCTT against Dyrk4 | -0.32 (inactive)
61 | GGACCUUGGGCAGAUUCAATT against Atp10d | 0.54 (inactive)
62 | GGUACAAGAUAUUGUGAAATT against Fgd3 | 0.0612 (inactive)
63 | CCUCACAAAUAUACAGUUCTT against Pira2 | 0.519 (inactive)
64 | GGGACUGGAAUUGACAUCCTT against Trpm4 | -1.38 (inactive)
65 | GAUGGUCCAGAGCGACUUCTT against Pou3f3 | 2.14 (active)
66 | GCUCAUGACACUCUUCCUGTT against Spib | 1.45 (inactive)

Row | Sequence | z-score
67 | CCAUUACUUCUGUGACCUCTT against Olfr32 | -0.289 (inactive)
68 | GGCCUACGAAGUGCAAAGATT against Sipa1l3 | -0.667 (inactive)
69 | CCUACUCAAAUGAAGUUGUTT against Cdk17 | -0.384 (inactive)
70 | GUAUAGUGUAUCUCAUCAUTT against Olfr1107 | 1.56 (inactive)
71 | GGAAGAAGAUAAAGAGAAATT against Gtf2a1 | 1.09 (inactive)
72 | GGAAAAUUGGCCAAAAUAATT against Pdcl | -0.0308 (inactive)
73 | GGUUCAACACGAUGUUCGATT against Nr1i2 | 0.162 (inactive)
74 | GCUAGUCAGAAGAAGUACUTT against Actrt2 | -0.402 (inactive)
75 | GGAGUUCACCAGCUACCAATT against Myoz3 | -0.537 (inactive)
76 | GGCAAGAUCUUCAAGUGAATT against Eef1g | -0.809 (inactive)
77 | GGGAACAGCAUGAAGGAAGTT against Krt78 | 0.688 (inactive)
78 | GGUGGUUUGUGUUACAUUUTT against Ifnar2 | 2.38 (active)
79 | GGACAUCCAGACCAAUGUCTT against Psmd8 | 1.1 (inactive)
80 | GGUUAUCUUCUUGACAGAATT against Nmur2 | 1.42 (inactive)
81 | GGUAUCUUCUCUUGGAAAATT against Tex12 | -0.533 (inactive)
82 | GGUACCCACUAGAGGAUCATT against Madd | -2.61 (active)
83 | GCCACUACAUAAAAUAGUCTT against Ube2z | 0.0966 (inactive)
84 | GGGUUUCUUACUGAAGAAATT against Mindy2 | -1.43 (inactive)
85 | GGUGCCAGAUGUCAAGAAATT against Rpn2 | -0.685 (inactive)
86 | GGUGAUUACUCUUAUGUGATT against Slc7a8 | -0.663 (inactive)
87 | GGACUUGGAGUUUCGUAAATT against Lmnb1 | 2.92 (active)
88 | GCGGAUGAUCAAGAAUCGATT against Atf6b | -0.421 (inactive)

Row | Sequence | z-score
89 | GCAAAGGACCUAAUUUAUUTT against Ehd4 | 1.13 (inactive)
90 | GGAGAAAGGUGCUUCCGAUTT against Mrpl19 | 0.47 (inactive)
91 | UCUCAUUGCAAUUCUGGGATT against Olfr675 | 0.566 (inactive)
92 | GGUGGACUUGUACCUCUUCTT against Tnks | -0.0808 (inactive)
93 | GGAAAUCACUGGUUUUCAATT against Asah2 | 2.88 (active)
94 | GCCUUUACUGGAUUCAUUGTT against Acadm | 2.53 (active)
95 | GGUAAUGCUGUGGAGUCUUTT against Wdr53 | -2.59 (active)
96 | GGUCACAAACAGAUUAAUUTT against Ahcy | -0.404 (inactive)
97 | CGACAGACAUCGCUAUAAUTT against Gm11437 | -0.296 (inactive)
98 | GGUAGCUGUUUAGGACAAUTT against Arl6ip5 | 3.79 (active)
99 | GGAGAAAAGGGUGCUGAAGTT against Ybx3 | 2.85 (active)
100 | GGAAAUUGGGACUCACAUCTT against Trappc13 | -0.0912 (inactive)
101 | GGGCUAGCCUAGAUAAAAATT against Sltm | -1.38 (inactive)
102 | GGAAAUGUAGUGAAGGGUGTT against Ndfip2 | 2.03 (active)
103 | GGCUUUUCAGACCAAGCUUTT against 3830406C13Rik | 0.322 (inactive)
104 | CGUGGAAAGAAAAUUAUCATT against Psmd11 | -2.21 (active)
105 | GCUUCCUAACCAGGUUUGATT against 4430402I18Rik | 2.1 (active)
106 | CGUUUUUGUCUAGUUUGAATT against Macrod2 | -1.08 (inactive)
107 | GGUGCAGAGCUUGAGAUGATT against Anks3 | -0.729 (inactive)
